Records with an inconclusive call do not appear. Activity calls are given as the source filed them. Unless noted, calls follow the shape of the dose curve; as a rule, active = well fitted curve in the direction sought with a large enough effect; inconclusive = small, poorly fitted or top-dose-only effect, or another doubt; inactive = no such curve, though single readings can be large; an effect the other way counts as inactive or inconclusive.
Columns and labels:
[1] = molecular target: DNA repair nuclease/redox regulator APEX1 (Homo sapiens) (UniProt P27695); experiment: qHTS Validation Assay for Inhibitors of the Human Apurinic/apyrimidinic Endonuclease 1 (APE1) (AID 1705;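 also: TAMRA fluorescence gain over two minutes as APE1 cuts a quenched THF abasic duplex; series mostly up to about 57 µM; % is scaled to controls: 0 for no effect and ±100 for the full control effect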)
Outline: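 Fluorogenic double-stranded THF abasic-site substrate (5'-TAMRA/3'-BHQ-2), 50 nM final. Enzyme preincubated with compound 15 min at room temperature, then substrate added. Kinetic fluorescence (ex 525/em 598 nm) read three times at 60 s intervals; activity taken as third-minus-first read difference.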

[2] = Counterscreen for APE1 Inhibitors: Fluorescent Dye Displacement Validation Assay (AID 1707);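 also: plate controls were ThO with dsDNA and no compound for no effect and ThO without dsDNA for full effect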
Outline: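 Thiazole Orange displacement from dsDNA: 250 nM ThO with 50 nM TAMRA-labelled abasic-site (tetrahydrofuran) duplex in 50 mM Tris-HCl pH7.5, 50mM NaCl, 2 mM MgCl2, 0.01% Tween-20. Loss of endpoint fluorescence (ex 480 nm, em 540 nm) flags DNA binders.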

[3] = qHTS for differential inhibitors of proliferation of Plasmodium falciparum line 7G8 (AID 1815);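 also: parasite growth measured after three days of incubation; plate controls were vehicle wells for no effect and reference inhibitor wells for full effect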
[4] = qHTS for differential inhibitors of proliferation of Plasmodium falciparum line 3D7 (AID 1876);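 also: parasite growth measured after three days of culture; 0% = vehicle wells and -100% = reference inhibitor wells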
[5] = qHTS for differential inhibitors of proliferation of Plasmodium falciparum line D10 (AID 1877);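 also: parasites grown with compound for 72 h before DNA staining; plate controls were vehicle wells for no effect and reference inhibitor wells for full effect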
[6] = qHTS for differential inhibitors of proliferation of Plasmodium falciparum line Dd2 (AID 1882); conditions: Potency: Plasmodium falciparum Dd2 proliferation inhibition;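 also: series mostly up to about 29 µM; compound exposure of 72 h on infected erythrocytes; plate controls were DMSO vehicle for no effect and 0.29 µM artemisinin for full effect; nearly all actives have a fitted effect of over 65% in size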
Outline: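 SYBR Green I DNA fluorescence read-out, ex 485/em 535 nm. Signals were normalized to 0.29 uM artemisinin and DMSO wells, then corrected using vehicle-only plates flanking each stack. Parasite growth ran 72 h in erythrocytes before lysis.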

[7] = qHTS for differential inhibitors of proliferation of Plasmodium falciparum line HB3 (AID 1886); conditions: Potency: Plasmodium falciparum HB3 proliferation inhibition;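 also: parasites grown with compound for 72 h before SYBR Green readout; plate controls were vehicle for no effect and reference inhibitor for full effect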
[8] = qHTS Assay for Modulators of Human Peripheral Myelin Protein 22 (PMP22) Expression/Activity (AID 1967; active = well fitted curve in the direction sought with a large enough effect in the signal ratio; the % refers to the signal ratio;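 also: 0% = untreated cells and 100% end not stated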)
Outline: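 Mouse MSC80 Schwann cells carrying Pmp22 promoter–green click beetle luciferase plus EF-alpha–red luciferase control, dosed 24 h at 37 °C. Dual-filter luminescence, overlap-corrected; %Activity from green/red ratio normalised to untreated cells, concentration-response curves fitted.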

[9] = molecular target: Ferritin light chain (Equus caballus) (UniProt P02791); experiment: qHTS Validation Assay for Identification of Novel General Anesthetics (AID 2323); also: series mostly up to about 77 µM; % is scaled to controls: 0 for no effect and ±100 for the full control effect
Outline: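 Horse-spleen apoferritin (10 uM) in PBS with 50% saturated 1-aminoanthracene; compounds pin-transferred, 10 min at room temperature. Fluorescence read at 380/535 nm, normalized to free 1-AMA and 1-AMA/apoferritin values; four-parameter Hill fit.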

[10] = molecular target: ATP-dependent DNA helicase Q1 (Homo sapiens) (UniProt P46063); experiment: qHTS Validation Assay for Inhibitors of RecQ-Like Dna Helicase 1 (RECQ1) (AID 2353);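 also: plate controls were DMSO vehicle for no effect and enzyme-free control for full effect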
Outline: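 50 nM RECQ1T1 preincubated 15 min with compound in Tris pH 8.0 buffer with MgCl2, DTT, Tween-20 and 2.5 ug/ml poly(dI-dC); started with 200 nM TAMRA/BHQ-2 forked duplex and 2 mM ATP. Unwinding read as fluorescence (525/598 nm), two reads 2 h apart.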

[11] = molecular target: RecQ-like DNA helicase BLM (Homo sapiens) (UniProt P54132); experiment: qHTS Validation Assay for Inhibitors of Bloom's syndrome helicase (BLM) (AID 2364);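 also: plate controls were DMSO vehicle for no effect and enzyme-free control for full effect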
Outline: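 BLM 50 nM in 25 mM Tris-HCl pH 8.0, 5 mM NaCl, 2 mM MgCl2, 1 mM DTT, 0.01% Tween-20, 2.5 ug/ml poly(dI-dC); 15 min cpd preinc, RT. Start: 200 nM forked DNA + 2 mM ATP (final). TAMRA read, 2 reads 2 h apart.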

[12] = Validation screen for inhibitors of Lassa infection (AID 463096; calls by dose curve; also: % is scaled to controls: 0 for no effect and ±100 for the full control effect)
[13] = Validation screen for small molecules that induce DNA re-replication in MCF 10A normal breast cells (AID 463097); also: 0% is about no effect; nearly all actives have a fitted effect of over 60% in size
Outline: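 MCF 10A cells exposed to compound 48 hr at 37 C, 5% CO2, then Hoechst-stained 40 min. Laser-scanning imaging of nuclear DNA content (405 nm ex, 500-530 nm em); re-replication scored as rise in nuclei with elevated fluorescence intensity.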

[14] = Quantitative high throughput screen for delayed death inhibitors of the malarial parasite plastid, 48 hour incubation (AID 488752); also: % is scaled to controls: 0 for no effect and ±100 for the full control effect; nearly all actives have a fitted effect of over 65% in size
Outline: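 Erythrocytes infected with P. falciparum carrying an integrated firefly luciferase reporter (2% hematocrit, 0.1% parasitemia final) were exposed to compounds in RPMI 1640/0.5% Albumax for 48 h at 37 C, 5% CO2. Growth inhibition was scored as reduced luminescence.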

[15] = molecular target: M-phase phosphoprotein 8 (Homo sapiens) (UniProt Q99549); experiment: qHTS Validation Assay for Inhibitors for MPP8 Chromodomain Interactions with Methylated Histone Tails (AID 488949); also: top concentration of the series differs between compounds; % is scaled to controls: 0 for no effect and ±100 for the full control effect; nearly all actives have a fitted effect of over 55% in size
Outline: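 MPP8 (50 nM) was pre-bound to 50 nM biotinylated H3(1-18)K9me3 peptide in PBS pH 7.4 with 0.01% Tween-20. Compounds were then added for 30 min at room temperature, and complex disruption was read by AlphaScreen with streptavidin donor and nickel-chelate acceptor beads.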

[16] = molecular target: Transient receptor potential cation channel subfamily V member 1 (Homo sapiens) (UniProt Q8NER1); experiment: HTS Assay for Compounds that Act as Enhancers of the Vanilloid Receptor 1 (AID 488979); also: 0% is about no effect
Outline: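 TRPV1-expressing cells loaded with Fluo-8 calcium dye; compounds added and calcium influx read kinetically for 3 min (agonist phase), then capsaicin at EC20 added and read 2 min more for enhancement. Fluorescence ex 480/em 520 nm.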

[17] = molecular target: Thyrotropin receptor (Homo sapiens) (UniProt P16473); experiment: qHTS Assay for Antagonists of the Thyroid Stimulating Hormone Receptor (AID 488980); also: series mostly up to about 58 µM; 0% is about no effect
Outline: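 TSHR-transfected HEK293 cells (2000/well) in HEPES-buffered HBSS with 70 uM RO 20-1724 were stimulated with 4 nM TSH (EC80, final) in the presence of compound. cAMP was measured by HTRF competition after lysis and 30 min at RT.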

[18] = molecular target: Thyrotropin-releasing hormone receptor (Homo sapiens) (UniProt P34981); experiment: qHTS for Small Molecule Agonists and Allosteric Enhancers of Human TRH Receptor: Validation Screen for Agonists (AID 493127;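 active = calcium activation more than 3 SD above the typical response in the agonist read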;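 also: intracellular calcium rise by fluo-8 fluorescence before TRH EC20 addition; 0% is about no effect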); conditions: TRH receptor agonist cell assay; at 2 µM; hits give high values
Outline: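 TRHR-expressing cells were plated overnight in serum-containing medium, then loaded with fluo-8 calcium dye at room temperature for 30 min–1.5 h. After a 10 s baseline, compound was pin-transferred and calcium fluorescence (ex 480/em 530) read kinetically for agonist response.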

[19] = molecular target: Galactokinase (Homo sapiens) (UniProt P51570); experiment: qHTS Validation Assay for Inhibitors of Human Galactokinase (GALK) (AID 493189); also: 0% is about no effect
Outline: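 GALK (5 nM) with 35 uM ATP and 100 uM galactose in HEPES pH 8.0 with MgCl2, NaCl, DTT and BSA. Reaction ran 1 h at room temperature. Residual ATP read by Kinase-Glo Plus luminescence.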

[20] = molecular target: Voltage-gated inwardly rectifying potassium channel KCNH2 (Homo sapiens) (UniProt Q12809); experiment: qHTS Assay for Small Molecule Inhibitors of the Human hERG Channel Activity (AID 588834);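 also: top concentration of the series differs between compounds; % is scaled to controls: 0 for no effect and ±100 for the full control effect; lower thallium flux fluorescence means stronger hERG block; nearly all actives have a fitted effect of over 50% in size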
Outline: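 U2OS cells BacMam-transduced with hERG, 2000 cells/well, compound ~10 min at 37 °C before stimulation buffer. FluxOR thallium flux fluorescence read kinetically on FDSS; decrease indicates block; AC50 from Hill fits.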

[21] = system: Zika virus NS2B-NS3 protease; experiment: Primary screen GU AMC qHTS for Zika virus inhibitors (AID 1347154);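 also: 0% = no-inhibitor control and -100% = no-enzyme control; nearly all actives have a fitted effect of over 70% in size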
Outline: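 Unlinked Zika NS2B hydrophilic domain/NS3 protease domain noncovalent complex (25 nM final) in 10 mM Tris-HCl pH 8.0, 0.01% Tween 20, with AMC peptide substrate. Fluorescence (ex 340, em 450 nm) change over 15 min, room temperature; percent inhibition fitted to 4-parameter Hill equation.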

Sequence of ATP-dependent DNA helicase Q1 (Homo sapiens) (P46063 whole entry, looked up): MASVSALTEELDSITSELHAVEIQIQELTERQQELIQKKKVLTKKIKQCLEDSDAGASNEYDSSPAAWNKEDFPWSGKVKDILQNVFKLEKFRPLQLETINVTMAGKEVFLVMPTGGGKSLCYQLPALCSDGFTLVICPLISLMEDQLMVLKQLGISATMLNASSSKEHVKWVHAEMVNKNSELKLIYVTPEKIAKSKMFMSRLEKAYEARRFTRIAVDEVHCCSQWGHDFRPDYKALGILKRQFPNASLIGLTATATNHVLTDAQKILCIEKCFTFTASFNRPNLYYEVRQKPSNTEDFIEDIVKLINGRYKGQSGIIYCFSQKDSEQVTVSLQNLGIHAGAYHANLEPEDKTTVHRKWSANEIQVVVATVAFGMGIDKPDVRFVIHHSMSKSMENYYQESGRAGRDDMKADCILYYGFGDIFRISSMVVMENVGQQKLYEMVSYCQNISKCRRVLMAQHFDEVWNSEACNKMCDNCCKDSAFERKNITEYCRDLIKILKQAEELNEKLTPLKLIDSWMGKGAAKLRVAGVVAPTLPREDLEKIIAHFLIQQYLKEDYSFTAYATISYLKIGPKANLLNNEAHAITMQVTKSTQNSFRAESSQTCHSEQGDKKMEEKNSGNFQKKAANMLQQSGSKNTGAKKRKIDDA
Sequence of Voltage-gated inwardly rectifying potassium channel KCNH2 (Homo sapiens) (Q12809 whole entry, looked up): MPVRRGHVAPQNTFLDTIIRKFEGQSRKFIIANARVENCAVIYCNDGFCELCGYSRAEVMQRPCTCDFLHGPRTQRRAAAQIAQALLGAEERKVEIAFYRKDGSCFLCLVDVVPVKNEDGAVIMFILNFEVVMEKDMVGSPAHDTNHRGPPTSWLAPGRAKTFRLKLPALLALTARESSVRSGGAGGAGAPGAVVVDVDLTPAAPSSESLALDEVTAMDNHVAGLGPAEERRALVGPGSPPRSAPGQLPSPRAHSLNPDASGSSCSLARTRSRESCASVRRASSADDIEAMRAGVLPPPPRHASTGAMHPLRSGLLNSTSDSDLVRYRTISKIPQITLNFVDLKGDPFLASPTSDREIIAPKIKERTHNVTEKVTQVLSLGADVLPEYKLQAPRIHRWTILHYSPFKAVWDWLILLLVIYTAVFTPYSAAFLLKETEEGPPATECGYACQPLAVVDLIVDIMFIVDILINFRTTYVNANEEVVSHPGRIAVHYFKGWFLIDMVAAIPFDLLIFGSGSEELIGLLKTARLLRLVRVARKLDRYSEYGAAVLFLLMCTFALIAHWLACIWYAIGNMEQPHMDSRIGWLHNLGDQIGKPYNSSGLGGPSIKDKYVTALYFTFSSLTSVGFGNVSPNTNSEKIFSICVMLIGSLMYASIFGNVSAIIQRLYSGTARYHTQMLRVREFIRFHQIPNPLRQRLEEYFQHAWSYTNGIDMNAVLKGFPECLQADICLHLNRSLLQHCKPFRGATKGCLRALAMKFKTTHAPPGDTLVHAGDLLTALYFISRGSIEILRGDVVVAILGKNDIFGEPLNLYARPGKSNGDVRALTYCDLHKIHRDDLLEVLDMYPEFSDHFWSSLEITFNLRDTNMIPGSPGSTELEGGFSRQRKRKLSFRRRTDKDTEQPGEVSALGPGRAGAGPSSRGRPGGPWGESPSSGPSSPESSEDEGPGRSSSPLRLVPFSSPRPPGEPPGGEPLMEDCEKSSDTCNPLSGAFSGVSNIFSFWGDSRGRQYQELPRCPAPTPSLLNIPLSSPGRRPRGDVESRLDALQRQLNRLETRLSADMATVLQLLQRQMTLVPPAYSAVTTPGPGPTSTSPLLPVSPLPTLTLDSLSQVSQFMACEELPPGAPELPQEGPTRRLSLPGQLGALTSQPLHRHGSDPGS
Sequence of Transient receptor potential cation channel subfamily V member 1 (Homo sapiens) (Q8NER1 whole entry, looked up): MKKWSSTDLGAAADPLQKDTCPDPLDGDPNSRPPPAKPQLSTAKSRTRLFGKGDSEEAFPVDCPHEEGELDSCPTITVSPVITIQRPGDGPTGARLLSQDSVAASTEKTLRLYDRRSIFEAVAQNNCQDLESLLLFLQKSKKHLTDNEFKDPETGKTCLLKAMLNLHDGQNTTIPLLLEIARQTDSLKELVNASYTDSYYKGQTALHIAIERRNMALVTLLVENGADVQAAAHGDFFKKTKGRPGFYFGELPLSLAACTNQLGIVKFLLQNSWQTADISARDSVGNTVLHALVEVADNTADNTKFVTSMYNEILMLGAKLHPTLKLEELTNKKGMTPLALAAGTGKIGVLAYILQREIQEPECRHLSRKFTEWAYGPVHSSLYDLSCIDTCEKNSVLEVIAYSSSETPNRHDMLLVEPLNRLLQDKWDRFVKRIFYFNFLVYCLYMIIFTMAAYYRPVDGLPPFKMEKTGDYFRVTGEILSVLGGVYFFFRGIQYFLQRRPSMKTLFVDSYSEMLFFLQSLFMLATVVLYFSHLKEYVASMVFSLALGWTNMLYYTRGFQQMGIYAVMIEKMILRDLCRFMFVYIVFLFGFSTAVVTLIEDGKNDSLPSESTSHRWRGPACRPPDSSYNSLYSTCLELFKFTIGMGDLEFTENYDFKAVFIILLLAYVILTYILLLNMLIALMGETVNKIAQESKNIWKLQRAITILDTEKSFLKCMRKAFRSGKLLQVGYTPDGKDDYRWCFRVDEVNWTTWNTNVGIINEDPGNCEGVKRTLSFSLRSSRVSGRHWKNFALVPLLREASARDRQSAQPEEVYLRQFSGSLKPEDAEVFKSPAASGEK
Sequence of Thyrotropin-releasing hormone receptor (Homo sapiens) (P34981 whole entry, looked up): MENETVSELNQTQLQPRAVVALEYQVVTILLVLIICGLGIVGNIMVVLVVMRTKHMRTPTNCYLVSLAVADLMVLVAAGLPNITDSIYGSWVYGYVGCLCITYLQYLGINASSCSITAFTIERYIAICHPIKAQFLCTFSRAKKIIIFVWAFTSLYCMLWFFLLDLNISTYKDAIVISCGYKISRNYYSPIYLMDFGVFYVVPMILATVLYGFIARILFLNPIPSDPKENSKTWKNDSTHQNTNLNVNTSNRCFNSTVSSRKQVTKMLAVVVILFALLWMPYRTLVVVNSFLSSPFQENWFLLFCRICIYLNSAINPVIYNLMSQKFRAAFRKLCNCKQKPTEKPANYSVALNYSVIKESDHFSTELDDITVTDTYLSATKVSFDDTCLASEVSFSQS
Sequence of Galactokinase (Homo sapiens) (P51570 whole entry, looked up): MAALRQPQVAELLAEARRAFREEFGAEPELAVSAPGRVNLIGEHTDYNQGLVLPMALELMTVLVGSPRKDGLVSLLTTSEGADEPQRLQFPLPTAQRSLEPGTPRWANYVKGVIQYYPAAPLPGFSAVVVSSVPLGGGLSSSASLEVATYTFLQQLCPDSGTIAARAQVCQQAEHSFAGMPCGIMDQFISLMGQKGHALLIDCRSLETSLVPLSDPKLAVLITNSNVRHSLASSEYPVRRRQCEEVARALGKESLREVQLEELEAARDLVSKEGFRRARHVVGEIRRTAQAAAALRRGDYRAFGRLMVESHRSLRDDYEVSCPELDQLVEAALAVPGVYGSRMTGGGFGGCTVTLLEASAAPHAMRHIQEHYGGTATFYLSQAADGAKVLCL
Sequence of DNA repair nuclease/redox regulator APEX1 (Homo sapiens) (P27695 whole entry, looked up): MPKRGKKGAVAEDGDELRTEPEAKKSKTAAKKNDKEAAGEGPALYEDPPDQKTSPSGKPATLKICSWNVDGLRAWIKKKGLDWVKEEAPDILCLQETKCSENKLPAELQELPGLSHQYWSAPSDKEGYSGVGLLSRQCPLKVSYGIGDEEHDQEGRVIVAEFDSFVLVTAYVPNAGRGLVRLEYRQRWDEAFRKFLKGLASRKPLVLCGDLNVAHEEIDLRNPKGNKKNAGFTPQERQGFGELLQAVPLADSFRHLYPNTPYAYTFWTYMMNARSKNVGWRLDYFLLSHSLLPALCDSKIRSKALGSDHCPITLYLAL
Sequence of Ferritin light chain (Equus caballus) (P02791 2-175 limits assumed): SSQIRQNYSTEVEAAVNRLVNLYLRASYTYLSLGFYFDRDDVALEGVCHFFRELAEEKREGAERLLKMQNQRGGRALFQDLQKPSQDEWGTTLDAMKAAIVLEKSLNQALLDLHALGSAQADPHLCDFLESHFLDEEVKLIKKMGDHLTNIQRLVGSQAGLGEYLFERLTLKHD
Sequence of Thyrotropin receptor (Homo sapiens) (P16473 whole entry, looked up): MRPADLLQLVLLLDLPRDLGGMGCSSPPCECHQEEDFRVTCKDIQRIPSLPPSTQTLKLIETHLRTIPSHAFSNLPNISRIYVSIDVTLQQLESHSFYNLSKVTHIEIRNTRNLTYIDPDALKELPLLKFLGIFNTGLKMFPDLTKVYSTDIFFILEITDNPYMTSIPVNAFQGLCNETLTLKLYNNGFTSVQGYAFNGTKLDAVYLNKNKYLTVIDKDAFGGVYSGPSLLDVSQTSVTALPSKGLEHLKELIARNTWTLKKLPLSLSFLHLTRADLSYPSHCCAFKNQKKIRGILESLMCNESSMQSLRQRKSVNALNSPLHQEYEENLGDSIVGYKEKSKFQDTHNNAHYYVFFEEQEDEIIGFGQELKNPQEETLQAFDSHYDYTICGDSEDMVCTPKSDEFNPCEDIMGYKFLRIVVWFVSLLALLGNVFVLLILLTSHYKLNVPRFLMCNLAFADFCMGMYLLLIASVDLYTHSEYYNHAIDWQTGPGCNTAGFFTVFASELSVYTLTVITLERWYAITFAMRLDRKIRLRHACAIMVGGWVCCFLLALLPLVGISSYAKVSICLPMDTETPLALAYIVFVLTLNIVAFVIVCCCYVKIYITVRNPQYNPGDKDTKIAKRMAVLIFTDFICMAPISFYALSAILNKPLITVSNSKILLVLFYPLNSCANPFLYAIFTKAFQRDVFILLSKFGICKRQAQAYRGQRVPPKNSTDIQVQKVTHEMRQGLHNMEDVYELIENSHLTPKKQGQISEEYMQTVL

COc1ccc2[nH]cc(CCN(C)C)c2c1
inactive: Potency [1] | Potency [2] | Potency [3] | Potency [4] | Potency [5] | Potency [6] | Potency [7] | outcome [8] | outcome [9] | Potency [10] | Potency [11] | Potency [12] | Potency [13] | Potency [14] | Potency [15] | outcome [16] | outcome [17] | activation [18] 0.688% | outcome [19] | Potency [20] | Potency [21]

Source: PubChem BioAssay (NCATS)
